The list is not random: actives were taken first. Their share in the collection is about 21%.
NS1 function inh: qHTS Assay for Inhibitors of Influenza NS1 Protein Function. Potency, µM (series often up to 46.1 µM), for inactives: at the top dose activity, positive = more growth. 270,000 compounds, 0.4% hits; also: potency is read from the fitted curve at half-maximal effect; actives are rising curves; nearly all actives have a fitted effect of over 50% in size
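Recovery from NS1-induced slow growth read by OD600 in budding yeast switched to galactose assay medium (pH 6.0, -URA) at 1:100 dilution. Compound 23 nl per well; the matching strain lacking NS1 serves as control.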
Shiga inhibitor: A qHTS for Small Molecule Inhibitors of Shiga Toxin; AID 2315, 2010; inhibition, % at 38.7 µM; 290,000 compounds, 9.2% hits; Vero cells, Shiga toxin protein synthesis inhibition reporter; in the data active = inhibition mostly above about 28%, no sharp cut-off; inactive = mostly below about 43%; also: 0% is about no effect
Pf growth 96h: Primary qHTS for delayed death inhibitors of the malarial parasite plastid, 96 hour incubation. P. falciparum luciferase reporter growth, 96 h. Potency, µM (series often up to 28.7 µM), for inactives: at the highest dose activity change, negative = inhibition, most hits filed as inhibitors. AID 504834, 2011. 320,000 compounds, 6.9% hits; active = well fitted inhibition curve with a large enough effect; inconclusive = small, poorly fitted or top-dose-only effect, or another doubt; inactive = no such curve, though single readings can be large or run the other way; also: potency is read from the fitted curve at half-maximal effect; % is scaled to controls: 0 for no effect and ±100 for the full control effect
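Two parasite generations (96 h, 37 C, 5% CO2) of compound exposure in infected erythrocytes (0.05% parasitemia, 2% hematocrit). Luciferase-reporter P. falciparum; decreased luminescence indicates inhibited growth, aimed at apicoplast-acting delayed death.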
SARS PLP yeast: qHTS of Yeast-based Assay for SARS-CoV PLP; S. cerevisiae expressing SARS-CoV PLpro, growth rescue; Potency, µM (titrated, usually from 32.9 µM), inactives show top-dose activity, positive = growth rescue, hits mostly activators; 330,000 compounds, 0.19% hits; also: potency is read from the fitted curve at half-maximal effect; 0% is about no effect; nearly all actives have a fitted effect of over 55% in size
Pf growth 48h: Primary qHTS for delayed death inhibitors of the malarial parasite plastid, 48 hour incubation; P. falciparum luciferase growth in erythrocytes, 48 h; Potency, µM (doses to about 28.7 µM), for the others: top-dose activity change, negative = inhibition, usual class: inhibitors; 310,000 compounds, 5.9% hits; active = well fitted inhibition curve with a large enough effect; inconclusive = small, poorly fitted or top-dose-only effect, or another doubt; inactive = no such curve, though single readings can be large or run the other way; also: potency is read from the fitted curve at half-maximal effect; % is scaled to controls: 0 for no effect and ±100 for the full control effect
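Luminescence readout; reporter = integrated firefly luciferase in P. falciparum. RBC culture at 2% hematocrit, 0.1% parasitemia final, 37 C/5% CO2; decreased signal taken as growth inhibition.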
Cycloheximide cs: Cycloheximide Counterscreen for Small Molecule Inhibitors of Shiga Toxin; cell reporter, cycloheximide protein synthesis inhibition counterscreen; max response, %; 300,000 compounds, 12% hits; in the data active = max response mostly above about 13%, no sharp cut-off; inactive = mostly below about 14%; also: read at 38.3 µM for the half of the compounds with a filed dose; 0% is about no effect
Active calls of the source: *; u = inconclusive; x = not tested or not shown; [ ] = remark or other dose. Unless noted, calls follow the shape of the full dose curve.

SMILES	NS1 function inh	Shiga inhibitor	Pf growth 96h	SARS PLP yeast	Pf growth 48h	Cycloheximide cs
N=c1ccn2c(n1)OC1C(O)[C@@H](CO)O[C@H]12 (stereo not given in full)	x	16	x	x	x	17
CC1(C)CC(=O)c2sc(NC(=O)CN3CCCCC3)nc2C1	-2%	27	u	-3%	5%	16
COc1ccc(S(=O)(=O)N2CCN(c3nc4ccccc4nc3-n3nc(C)cc3C)CC2)cc1	-42%	-4	9.3µM*	5%	u	-3
CCCC1=[N+](CC(=O)c2ccc(C)cc2)CCn2cccc21	-3%	-6	u	13%	10µM*	1
CC1(COS(N)(=O)=O)CCCCC1	26%	12	u	-6%	-19%	-4
COc1ccc(-c2nc3ccc(C)cn3c2NCc2ccc3c(c2)OCO3)cc1	-4%	125*	5%	-3%	46%	55*
CCC(=O)O[C@@]1(C(=O)CCl)C(C)CC2C3CCC4=CC(=O)C=C[C@@]4(C)[C@]3(F)C(O)C[C@]21C (stereo not given in full)	x	x	3.4µM*	x	6.7µM*	x
O=C(Nc1ccccc1)c1ccc(CSc2ncccn2)cc1	-20%	107*	201%	-3%	263%	97*
CC(C)CN(CC(C)C)C(=O)C12CCC(C)(C(=O)O1)C2(C)C (stereo not given)	-3%	10	-13%	19%	-26%	-1
Cc1ccc2nc(NC(=S)NC(=O)c3cccs3)sc2c1	-7%	102*	-55%	u	97%	47*
COc1ccc(NC(=O)c2cc(-c3ccccc3Cl)on2)cc1	-5%	130*	u	4%	u	44*
COC(=O)c1cccc(COC(=O)c2cccnc2SC)c1	-6%	38	x	-9%	33%	21*
CNC(=O)c1ccccc1NC(=O)C1CC(=O)N(c2ccc(OC)cc2)C1 (stereo not given)	4%	-17	-12%	1%	56%	4
Cc1nc2cc(-c3cccc(F)c3)nn2c(N2CCN(C(=O)c3ccco3)CC2)c1C	2%	94*	u	0%	x	61*
CCc1ccccc1N(C)S(=O)(=O)c1ccc(-c2cc(C)no2)s1	2%	12	u	1%	u	-2
COc1ccc(O)c(/C=N/NC(=O)c2ccc(CSc3nc(C)cc(C)n3)cc2)c1	19%	71*	u	u	u	61*
COc1ccc(NC(=O)COc2ccc(N(C)S(=O)(=O)c3ccc(Cl)cc3)cc2)cc1	x	x	u	x	12µM*	x
O=C1CC(N2CCCc3ccccc32)C(=O)N1c1ccccc1 (stereo not given)	8%	-9	12µM*	0%	16%	-5
CCOC(=O)N1CCC(Nc2ccc(N3C(=O)C4CCCCC4C3=O)cc2[N+](=O)[O-])CC1 (stereo not given)	x	1	27%	3%	-3%	14
CN(C)S(=O)(=O)c1ccc(NC(=O)c2cccnc2)cc1	14%	-5	-35%	-4%	x	-5
COc1cc2cnc(-c3ccccc3)c(-c3cc(OC)c(OC)c(OC)c3)c2cc1OC	x	x	3.7µM*	1%	10µM*	x
C#CCn1cnc2c(oc3ccccc32)c1=O	-20%	74	24%	-2%	49%	34*
NC(N)=N/N=C/c1ccc(OCc2ccccc2Cl)cc1	-21%	-29	0.13µM*	-22%	0.15µM*	-15
CCN1CCN(C(=S)NC(=O)c2cccc(Br)c2)CC1	x	x	x	12%	x	x
C=CCn1cnc2scc(-c3ccc(C)cc3)c2c1=O	-47%	-8	u	8%	x	0
SMILES	NS1 function inh	Shiga inhibitor	Pf growth 96h	SARS PLP yeast	Pf growth 48h	Cycloheximide cs
CCOc1ccc(NC(=O)c2ccc(NC(=O)c3ccc(CN4CCOCC4)cc3)cc2)cc1	0%	32	12%	0%	-17%	6
CCCCn1c(O)c(C=NC2CC3CCC2(C)C3(C)C)c(=O)[nH]c1=O (stereo not given)	-46%	23	u	1%	10µM*	7
COc1ccccc1N1CCN(C(=O)CCNC(=O)c2ccco2)CC1	x	x	37%	3%	43%	x
NC(=S)c1cc2cc(Cl)ccc2oc1=O	-3%	19	19%	3%	-3%	4
CN(C(=O)CSc1ccncc1)C1CCCN(Cc2ccccc2F)C1 (stereo not given)	-1%	-12	12%	-2%	8%	-5
Cc1nc2ccccc2c(=O)n1NC(=O)Cc1ccc([N+](=O)[O-])cc1	x	-12	-27%	0%	36%	-2
CCN(CC)c1ccc(/C=C/C(=O)c2ccc(Br)cc2)cc1	0%	-3	-9%	-18%	22%	14*
CCCN(C(=O)c1ccccc1Cc1ccccc1)C1CCS(=O)(=O)C1 (stereo not given)	x	x	u	-5%	u	x
COCCCN(C(=O)c1cc(-c2ccco2)nc2ccccc12)c1c(N)n(Cc2ccccc2)c(=O)[nH]c1=O	x	x	u	1%	u	x
CC1(C)OC(=CC=Nc2ccc(Cl)cc2)OC1(C)C	4%	31	u	0%	u	5
COC(=O)/C(=C\Nc1ccc(Cl)cc1Cl)NC(=O)c1ccc(Cl)cc1Cl	-2%	80*	1%	x	6%	19*
CCC(CC)C(=O)Nc1ccc(-c2cn3cccnc3n2)cc1	3%	31*	364%	6%	22%	14*
CC(C)C[C@H](NC(=O)[C@H](CCCCN)NC(=O)[C@H](CCC(N)=O)NC(=O)[C@H](Cc1cnc[nH]1)NC(=O)[C@H](Cc1cnc[nH]1)NC(=O)[C@@H](N)C(C)C)C(=O)N[C@H](C(=O)N[C@@H](Cc1ccccc1)C(=O)N[C@@H](Cc1ccccc1)C(=O)N[C@@H](C)C(=O)N[C@@H](CCC(=O)O)C(=O)N[C@@H](CC(=O)O)C(=O)N[C@H](C(=O)NCC(=O)N[C@@H](CO)C(=O)N[C@@H](CC(N)=O)C(=O)N[C@@H](CCCCN)C(=O)O)C(C)C)C(C)C	x	-9	x	x	x	-11
CCN(CC)CCN(C(=O)c1ccc(C(=O)c2ccccc2)cc1)c1nc2cc3c(cc2s1)OCO3	-51%	10	4%	-1%	-4%	4
Cc1ccc(S(=O)(=O)c2nc(-c3ccccc3F)oc2N2CC(C)OC(C)C2)cc1 (stereo not given)	3%	-11	u	-4%	-21%	0
Cn1nnnc1SCc1ccc(C(=O)Nc2ccccc2F)cc1	-1%	45*	-23%	2%	56%	32*
O=C(COc1ccc(S(=O)(=O)NC2CCCCC2)cc1)NC1CCCCC1	-2%[9.22 µM]	-2	u	17%	15µM*	-3
COc1ccc(/C=C(/C(=O)Nc2ccccc2C(=O)N2CCCC2)c2ccccc2)cc1	-66%	-5	u	-18%	6.6µM*	1
CCc1cc2c(COC(=O)CCNS(=O)(=O)c3cccc(C(F)(F)F)c3)cc(=O)oc2cc1O	x	x	u	-14%	4.7µM*	x
COc1cc2c(cc1OC)/C(=C/C(=O)c1ccc([N+](=O)[O-])c(C)c1)NCC2	4%	19	5.2µM*	2%	9.3µM*	1
CSc1ccccc1C(=O)OCC(=O)NC1CCS(=O)(=O)C1 (stereo not given)	x	-4	u	0%	16%	-3
CCn1c(NCc2cccs2)nc2ccccc21	-7%	26	u	-2%	-10%	10

Bioassay records from PubChem BioAssay.
